Screening data (PubChem)
Rows were chosen to be rich in hits. Some 4% of all compounds tested hit in one or more screens of this group.
luminol inh ctr = quenches luminol chemiluminescence in Nox1 counter-screen; HRP/luminol/H2O2 chemiluminescence counterscreen; AID 1823; inhibition, % at 6.7 µM; hit rate 0.4% among 16,000; also: reference of the scale not given here
PME-1 Maybridge = inhibitors of human PME-1 in Maybridge library; Q9Y570; recombinant PME-1, FP-Rh probe fluorescence polarization; inhibition, % at 9 µM; hit rate 0.5% among 16,000; in the data active = inhibition above about 30%
Nox1 inhibitor = blocks human NADPH oxidase 1 activity; hit rate 0.81% among 16,000; HT29 cells, luminol chemiluminescence ROS; inhibition, % at 6.7 µM
S1P1 agonist = activates the human S1P1 receptor; hit rate 1.5% among 16,000; activation, % at 4.5 µM; P21453; S1P1 agonist cell-based reporter assay; in the data active = activation above about 80%
Target sequence (P21453 whole entry, looked up): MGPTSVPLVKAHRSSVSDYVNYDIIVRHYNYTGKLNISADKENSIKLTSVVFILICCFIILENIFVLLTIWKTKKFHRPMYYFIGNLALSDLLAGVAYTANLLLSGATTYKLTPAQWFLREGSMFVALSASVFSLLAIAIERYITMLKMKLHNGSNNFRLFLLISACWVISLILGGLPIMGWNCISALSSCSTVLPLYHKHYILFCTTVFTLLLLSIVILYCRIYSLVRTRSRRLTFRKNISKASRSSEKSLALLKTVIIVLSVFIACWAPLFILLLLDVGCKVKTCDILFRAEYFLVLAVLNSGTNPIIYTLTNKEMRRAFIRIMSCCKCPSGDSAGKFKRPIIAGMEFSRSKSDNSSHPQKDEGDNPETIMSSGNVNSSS
KOR antag MB = blocks the human kappa opioid receptor, Maybridge compounds; P41145; OPRK1 cells, antagonist mode, fluorescence readout; inhibition, % at 9 µM; hit rate 0.4% among 16,000; in the data active = inhibition above about 50%
NOTCH agonist = NOTCH pathway agonism; NOTCH signaling luciferase reporter cells, luminescence; activation, % at 2.5 µM; hit rate 0.4% among 15,000; in the data active = activation above about 2.2%
A number is an active result; i = inactive. Rule as the data show it, unless noted: active = inhibition above about 75%; inactive = the rest.

SMILES	luminol inh ctr	PME-1 Maybridge	Nox1 inhibitor	S1P1 agonist	KOR antag MB	NOTCH agonist
O=[N+]([O-])/C=C/c1ccc(OCc2ccccc2)cc1	i	i	i	i	62.2	i
CN(C)Cc1c[nH]c2ccc(OCc3ccccc3)cc12	i	i	i	i	i	i
CC(=O)c1cc(C(C)(C)C)cc2c1CCC2(C)C	i	i	i	i	i	i
CNC(=O)Oc1ccc(-c2nc(CSc3ccc(Cl)cc3)cs2)cc1	101.7	i	i	i	i	i
NC(N)=NC(N)=NCc1cccnc1	i	i	i	i	i	i
O=C(Nc1[nH]ncc1Br)C(Cl)Cl	i	i	i	i	i	i
Nc1c([N+](=O)[O-])cncc1[N+](=O)[O-]	i	i	i	111.5	i	i
CN(C)CCCNc1ccc([N+](=O)[O-])c2cccnc12	i	i	i	i	i	i
COc1cc2c(cc1OC)[C@@H]1C(=O)c3ccc4c(c3O[C@@H]1CO2)C[C@H](C(C)C)O4	i	i	i	110.1	i	i
O=C1NC(=S)NC(=O)C1=Cc1cccnc1	i	i	i	i	i	i
Cc1c([N+](=O)[O-])cc2c(c1[N+](=O)[O-])C(C)(C)CC2(C)C	i	i	i	101.9	i	i
O=C1C(Cl)=C(Cl)C(=O)c2ccccc21	i	44.7	i	i	i	i
